# In PubChem BioAssay (NCI):
# Several values for one entry are separate records, joined by “and”; a condition that tells them apart may be missing. Equal entries are not always repeated. The panel holds about 83,000 compounds, 20% with a hit somewhere; the sample as a whole holds those more often.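 Treatment: one concentration, 48 hours, 96-well format. Scoring: percent growth, with anything below 10 considered active.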 Activity calls are given as the source filed them.
# Tested on: SR leukemia
# Test: NCI-60 one-dose screen, 48 h (100 = growth as untreated, 0 = no growth, -100 = all killed)
# Details: 10 µM unless noted
row,Structure (SMILES),growth
1,O=[N+]([O-])c1ccc2c(N=Nc3ccc4ccccc4c3O)c(O)cc(S(=O)(=O)O)c2c1,90.3% (inactive)
2,O=C(Nc1cccc(Br)c1)Oc1ccc(Cl)c2cccnc12,7.23% [100 µM] (active)
3,Oc1c(Cl)cc(Cl)c2cccnc12,32.7% (inactive) and 31.9% (inactive)
4,COC(=O)[C@@]12OC[C@]34[C@H]([C@@H](O)[C@@H]1O)[C@@]1(C)[C@H](O)C(=O)C=C(C)[C@@H]1C[C@H]3OC(=O)C(OC(C)=O)[C@@H]24 (some centres undefined),-43% (active)
5,CNC(=O)N/N=C/c1ccc([N+](=O)[O-])o1,82.8% (inactive)
6,O=C1C2=C(Nc3cc([N+](=O)[O-])ccc3N2)OC1c1c2ccccc2cc2ccccc12 (centres undefined),23.5% (inactive)
7,COc1cc(/C=C(/C)C[N+](=O)[O-])ccc1O,34% (inactive)
8,O=C(O)c1ccc2c3c(ncnc13)-c1ccccc1C2=O,98.4% (inactive)
9,CN(C)C(=O)c1ccc(SC(=S)NCc2ccccc2)cc1,-36.6% [100 µM] (active)
10,COc1ccc(-c2cscc2N)cc1,59.1% [100 µM] (inactive)
11,Cc1ccc2nc(C[n+]3ccc4ccccc4c3)ccc2c1,62.8% (inactive)
12,C=C(Cl)C(=NC(C)(C)C)Nc1ccccc1C,1.56% (active)
13,O=C1OCc2cccc3cccc1c23,93.1% (inactive)
14,NC(N)=N/N=C/c1ccc([N+](=O)[O-])o1,98.3% (inactive)
15,N#CSCc1c(Cl)cccc1Cl,59.5% (inactive)
16,CC(=O)ON=C1C=CC(=C(C#N)c2ccccc2)C=C1,17.4% (inactive)

row,Structure (SMILES),growth
1,CCCCCCCCCCCCCCCCCCOP(=O)([O-])OC1CC[N+](C)(C)CC1,3.18% (active) and -3.35% (active)
2,C[n+]1c(/C=C/c2ccc([N+](=O)[O-])cc2)ccc2ccccc21,82.7% (inactive)
3,c1ccc2c(c1)Nc1cc3ccccc3cc1N2,29.2% (inactive)
4,CCOC(=O)/C(=C\c1ccc(-c2ccccc2)cc1)C(C)=O,95.9% (inactive)
5,O=C1c2ccccc2C(=O)c2sc(Nc3ccc(Cl)cc3)nc21,4.26% (active)
6,COc1ccc2nc3cc(Cl)ccc3c(NCCNc3c4ccc(Cl)cc4nc4ccc(OC)cc34)c2c1,-29.8% (active)
7,CCOC(=O)/C=C/c1ccc([N+](=O)[O-])o1,16.2% (inactive)
8,COC(=O)c1nc(=S)[nH]c(C(=O)OC)c1C(=O)c1ccc2ccccc2c1,93.5% (inactive)
9,COc1cc(NS(C)(=O)=O)ccc1Nc1c2ccccc2nc2ccccc12,19.4% [2.5 µM] (inactive)
10,O=C(Nc1c(Cl)cccc1Cl)Oc1cccc2cccnc12,5.64% [100 µM] (active)
11,O=C(Nc1cccc(Br)c1)Oc1cccc2cccnc12,10.5% [100 µM] (inactive)
12,O=C(O)c1c(Cl)c(Cl)c(Cl)c(Cl)c1-c1c2cc(I)c(=O)c(I)c-2oc2c(I)c(O)c(I)cc12,97.9% (inactive)
13,S=C(NCCNC(=S)[S][Sn]([c]1ccccc1)([c]1ccccc1)[c]1ccccc1)[S][Sn]([c]1ccccc1)([c]1ccccc1)[c]1ccccc1,0.639% (active)
14,CN(C)C(=O)SC1=C(c2c(Cl)cccc2Cl)C(=O)c2ccccc21,-36.3% (active)
15,Cc1ccc2nc(-[n+]3cc4ccccc4cc3C)ccc2c1,33.2% (inactive)
16,O=C(O)C1C2CC3C(OC(=O)C31)C2Br (centres undefined),97.3% (inactive) and 101% (inactive)

# Tested on: RPMI-8226 leukemia
# Test: as above
# Details: 10 µM
row,Structure (SMILES),growth
1,CN(C)C(=O)c1ccc(SC(=S)NCc2ccccc2)cc1,107% (inactive)
2,COc1ccc(-c2cscc2N)cc1,88.7% (inactive)
3,O=C(Nc1c(Cl)cccc1Cl)Oc1cccc2cccnc12,45.7% (inactive)
4,O=C(Nc1cccc(Br)c1)Oc1cccc2cccnc12,99.2% (inactive)
5,O=C(O)c1c(Cl)c(Cl)c(Cl)c(Cl)c1-c1c2cc(I)c(=O)c(I)c-2oc2c(I)c(O)c(I)cc12,114% (inactive) and 90.6% (inactive) and 31.5% (inactive)

# Same assay, conditions: 10 µM unless noted
row,Structure (SMILES),growth
1,O=[N+]([O-])c1ccc2c(N=Nc3ccc4ccccc4c3O)c(O)cc(S(=O)(=O)O)c2c1,96.8% (inactive)
2,O=C(Nc1cccc(Br)c1)Oc1ccc(Cl)c2cccnc12,3.35% [100 µM] (active)
3,Oc1c(Cl)cc(Cl)c2cccnc12,50.3% (inactive) and 50.1% (inactive)
4,COC(=O)[C@@]12OC[C@]34[C@H]([C@@H](O)[C@@H]1O)[C@@]1(C)[C@H](O)C(=O)C=C(C)[C@@H]1C[C@H]3OC(=O)C(OC(C)=O)[C@@H]24 (some centres undefined),-69.8% (active)
5,CNC(=O)N/N=C/c1ccc([N+](=O)[O-])o1,83.6% (inactive)
6,O=C1C2=C(Nc3cc([N+](=O)[O-])ccc3N2)OC1c1c2ccccc2cc2ccccc12 (centres undefined),15% (inactive)
7,COc1cc(/C=C(/C)C[N+](=O)[O-])ccc1O,64.3% (inactive)
8,O=C(O)c1ccc2c3c(ncnc13)-c1ccccc1C2=O,87.1% (inactive)
9,Cc1ccc2nc(C[n+]3ccc4ccccc4c3)ccc2c1,30.5% (inactive)
10,C=C(Cl)C(=NC(C)(C)C)Nc1ccccc1C,75.1% (inactive)
11,O=C1OCc2cccc3cccc1c23,100% (inactive)
12,NC(N)=N/N=C/c1ccc([N+](=O)[O-])o1,78.7% (inactive)
13,N#CSCc1c(Cl)cccc1Cl,47.7% (inactive)
14,CC(=O)ON=C1C=CC(=C(C#N)c2ccccc2)C=C1,18.7% (inactive)
15,CCCCCCCCCCCCCCCCCCOP(=O)([O-])OC1CC[N+](C)(C)CC1,6.44% (active) and -36.6% (active)
16,C[n+]1c(/C=C/c2ccc([N+](=O)[O-])cc2)ccc2ccccc21,102% (inactive)
17,c1ccc2c(c1)Nc1cc3ccccc3cc1N2,18.8% (inactive)
18,CCOC(=O)/C(=C\c1ccc(-c2ccccc2)cc1)C(C)=O,105% (inactive)
19,O=C1c2ccccc2C(=O)c2sc(Nc3ccc(Cl)cc3)nc21,7.64% (active)
20,COc1ccc2nc3cc(Cl)ccc3c(NCCNc3c4ccc(Cl)cc4nc4ccc(OC)cc34)c2c1,-34.5% (active)
21,CCOC(=O)/C=C/c1ccc([N+](=O)[O-])o1,74.7% (inactive)
22,COC(=O)c1nc(=S)[nH]c(C(=O)OC)c1C(=O)c1ccc2ccccc2c1,103% (inactive)
23,COc1cc(NS(C)(=O)=O)ccc1Nc1c2ccccc2nc2ccccc12,11.3% [2.5 µM] (inactive)
24,S=C(NCCNC(=S)[S][Sn]([c]1ccccc1)([c]1ccccc1)[c]1ccccc1)[S][Sn]([c]1ccccc1)([c]1ccccc1)[c]1ccccc1,-24% (active)
25,CN(C)C(=O)SC1=C(c2c(Cl)cccc2Cl)C(=O)c2ccccc21,-2.59% (active)
26,Cc1ccc2nc(-[n+]3cc4ccccc4cc3C)ccc2c1,15.1% (inactive)
27,O=C(O)C1C2CC3C(OC(=O)C31)C2Br (centres undefined),102% (inactive) and 106% (inactive)
